Measured values: PubChem BioAssay (NCATS)

Assay: qHTS profiling of the MIPE4 collection as inhibitors of Plasmodium falciparum (3D7) proliferation (AID 743344);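 note: scaled between DMSO vehicle wells and 0.29 µM artemisinin as full inhibition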
Conditions: P. falciparum 3D7 in erythrocytes, SYBR Green DNA fluorescence, 72 h; at 28.5 µM
Procedure, shortened: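 Parasite DNA was quantified by SYBR Green I fluorescence (ex 485, em 535 nm) after overnight lysis in saponin/Triton buffer at room temperature. Cultures at 0.3% parasitemia and 2.5% hematocrit were first exposed to compound for 72 h at 37 C; signals were normalised to artemisinin (0.29 uM) and vehicle wells.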

SMILES	parasite growth, % of DMSO control [%]
O=C(N[C@@H](COc1ccc2[nH]c(=O)[nH]c2c1)c1ccccc1)c1cccn(Cc2ccc(F)c(F)c2)c1=O	50.5
C[C@]12CCC(=O)C(O)=C1CC[C@@H]1[C@H]3CCC(=O)[C@@]3(C)CC[C@@H]12	77.1
O=S(=O)(F)Cc1ccccc1	95.8
CC(C)(C)c1cc(C=C(C#N)C#N)cc(Br)c1O	34.5
C[C@@H]1CC[C@@]2(OC1)O[C@H]1C[C@H]3[C@@H]4CC=C5C[C@@H](O[C@@H]6O[C@H](CO)[C@@H](O[C@@H]7O[C@@H](C)[C@H](O)[C@@H](O)[C@@H]7O)[C@H](O)[C@@H]6O[C@@H]6O[C@@H](C)[C@H](O)[C@@H](O)[C@@H]6O)CC[C@]5(C)[C@@H]4CC[C@]3(C)[C@@H]1[C@H]2C	57.2
O=C(NCC1CCOCC1)c1cnc(Nc2ccc(Cl)cc2Cl)nc1C(F)(F)F	52.4
CC(=O)OCC1=C(C(=O)O)N2C(=O)[C@@H](N)[C@@H]2SC1	90.9
O=C1C=CC[C@@H]2[C@H]3CCCN4CCC[C@@H](CN12)[C@@H]34	101
CC1=C(O)C(=O)C=C2C1=CC=C1[C@@]2(C)CC[C@@]2(C)[C@@H]3C[C@](C)(C(=O)O)CC[C@]3(C)CC[C@]12C	8.49
C[C@@H]1CC[C@H]2[C@@H](C)C(=O)O[C@@H]3O[C@@]4(C)CC[C@H]1[C@]32OO4	22.6
CC(=O)N(C)c1cccc(-c2ccnc3c(C(=O)c4cccs4)cnn23)c1	44.9
COc1cc2cc(c1Cl)N(C)C(=O)C[C@H](OC(=O)C(C)C)[C@]1(C)O[C@H]1[C@H](C)[C@@H]1C[C@@](O)(NC(=O)O1)[C@H](OC)C=CC=C(C)C2	14
O=c1cccc2n1CC1CNC[C@H]2C1	71.3
COc1cccc2c1[C@]13CCN(CC4CC4)[C@H](C2)[C@]1(OC)CCC(=O)C3	98.3
O=C(Nc1ccncc1)C(=O)c1cn(Cc2ccc(Cl)cc2)c2ccccc12	91
CCNC(=O)CC1N=C(c2ccc(Cl)cc2)c2cc(OC)ccc2-n2c(C)nnc21 (centres undefined)	26.1
CCN1CCN(C(=O)Cc2ccc(Nc3ncc(F)c(Nc4ccc(C(=O)Nc5ccccc5Cl)cc4)n3)cc2)CC1	6.35
C[C@]12CC[C@H](O)CC1=CC[C@H]1[C@H]3CCC(=O)[C@@]3(C)CC[C@@H]12	72.2
CC(=CCCC1=CCC(C2=CC(=O)OC2O)OC1O)CCC1=C(C)CCCC1(C)C (centres undefined)	15.8
C[C@]12CC[C@@H]3[C@@H](CCC4=CC(=O)CC[C@@H]43)[C@@H]1CC[C@@H]2OC(=O)CCc1ccccc1	65.4

SMILES	parasite growth, % of DMSO control [%]
CSCC[C@@H](NC(=O)[C@@H](Cc1ccccc1)NC(=O)CNC(=O)CNC(=O)[C@@H](N)Cc1ccc(O)cc1)C(=O)O	92.2
C#CC1(O)CCC2C3CCC4=CC(=O)CCC4(C)C3CCC21C (centres undefined)	78.6
CCC(=O)OC1CCC2C3CCC4=CC(=O)CC[C@@]4(C)C3CC[C@]12C (some centres undefined)	89.9
O=C1CCC[C@@H]2[C@H]3CCCN4CCC[C@@H](CN12)[C@@H]34	91.5
COc1ccc(N(C(=O)Oc2c(C)cccc2C)c2ccnc(Nc3ccc(N4CCN(C)CC4)cc3)n2)c(OC)c1	5.18
COC1=C[C@@H]2[C@@H]3Cc4ccc(OC)c(O)c4[C@]2(CCN3C)CC1=O	102
CC=C(C)C(=O)O[C@H]1C(C)=C2[C@@H]3OC(=O)[C@@](C)(O)[C@@]3(O)[C@@H](OC(=O)CCC)C[C@](C)(OC(C)=O)[C@@H]2[C@@H]1OC(=O)CCCCCCC	15.2
C=C[C@@H]1CN2CCC1C[C@@H]2[C@@H](O)c1ccnc2ccccc12 (some centres undefined)	15.2
C=C[C@@H]1CN2CCC1C[C@H]2[C@H](O)c1ccnc2ccccc12 (some centres undefined)	26.8
C[C@@]12OC(=O)[C@]1([C@@H](O)[C@@H]1C=CCCC1)NC(=O)[C@H]2CCCl	4.78
COC[C@H]1OC(=O)c2coc3c2[C@@]1(C)C1=C(C3=O)[C@@H]2CC[C@H](O)[C@@]2(C)C[C@@H]1OC(C)=O	93.1
CC=C(C)C(=O)N[C@@H](c1ccccc1)[C@@H](O)C(=O)O[C@H]1C[C@@]2(O)[C@@H](OC(=O)c3ccccc3)[C@@H]3[C@]4(OC(C)=O)CO[C@@H]4C[C@H](O)[C@@]3(C)C(=O)[C@H](OC(C)=O)C(=C1C)C2(C)C	4.24
CCNC(=O)C[C@@H]1N=C(c2ccc(Cl)cc2)c2cc(OC)ccc2-n2c(C)nnc21	76.4
CCOP(=O)(OCC)C(C)NC(=O)N(CCCl)N=O (centres undefined)	103
COc1ccc2c(c1)CN(C)CC2c1ccc(Cl)c(Cl)c1 (centres undefined)	12.3
C[C@@H]1O[C@@H](O[C@@H]2C=C3CC[C@@H]4[C@@H](CC[C@]5(C)[C@H](c6ccc(=O)oc6)CC[C@@]45O)[C@@]3(C)CC2)[C@H](O)[C@H](O)[C@H]1O	79
Cc1[nH]nc2ccc(-c3cncc(OC[C@@H](N)Cc4c[nH]c5ccccc45)c3)cc12	18.3
CO[C@H]1CCC(O[C@H]2C[C@H]([C@]3(C)CC[C@]4(C[C@H](O)[C@@H](C)[C@@H]([C@@H](C)C=C(C)C(=O)[C@H](C)C[C@H](C)C(=O)O)O4)O3)O[C@]3(O[C@@H]([C@H]4O[C@@](O)(CO)[C@H](C)C[C@H]4C)C[C@H]3C)[C@H]2C)O[C@H]1C (some centres undefined)	11.2
CC(=Cc1csc(C)n1)[C@@H]1C[C@H]2O[C@]2(C)CCC[C@H](C)[C@@H](O)[C@@H](C)C(=O)C(C)(C)[C@@H](O)CC(=O)O1	15.3
